# Values without a mark were called inactive. Inconclusive results are not listed. A call without a number means that no potency is given here. Activity calls are given as the source filed them. Calls follow the shape of the dose curve; as a rule, active = well fitted curve in the direction sought with a large enough effect; inconclusive = small, poorly fitted or top-dose-only effect, or another doubt; inactive = no such curve, though single readings can be large; an effect the other way counts as inactive or inconclusive.
# What was measured:
# [1] = system: Zika virus NS2B-NS3 protease (linked construct); assay: Primary screen NINDS Rhodamine qHTS for Zika virus inhibitors (AID 1347160); also: nearly all actives have a fitted effect of over 55% in size; also: potency is read from the fitted curve at half-maximal effect
# Outline: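 Percent inhibition, normalized to uninhibited and enzyme-free controls, is fitted to a 4-parameter Hill equation. Fluorescence change comes from a 15-min cleavage of 1.5 microM bis-peptide Rhodamine110 substrate by 25 nM linked NS2B-NS3 at room temperature.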
# [2] = OV-KATE Cancer Cell Toxicity qHTS against the NCATS CANVASS Library (AID 1347345); also: potency is read from the fitted curve at half-maximal effect
# Outline: (§1)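 Viability was assessed by adding CellTiter-Glo reagent to treated cultures and reading luminescence after 15min at room temperature. Treatment lasted 72 h at 37 degrees C/5% CO2, using an 11-point series on 1000 cells/well.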
# [3] = HPAF-II Cancer Cell Toxicity qHTS against the NCATS CANVASS Library (AID 1347346); also: nearly all actives have a fitted effect of over 55% in size; also: potency is read from the fitted curve at half-maximal effect
# Outline: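 HPAF-II cells at 1000 cells/well were treated with an 11-point concentration series for 72 hours at 37 degrees C. Viability read by CellTiter-Glo luminescence.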
# [4] = UWB1.289 Cancer Cell Toxicity qHTS against the NCATS CANVASS Library (AID 1347347); also: nearly all actives have a fitted effect of over 60% in size; also: potency is read from the fitted curve at half-maximal effect
# Outline: as §1
# [5] = OV-SAHO Cancer Cell Toxicity qHTS against the NCATS CANVASS Library (AID 1347348); also: nearly all actives have a fitted effect of over 55% in size; also: potency is read from the fitted curve at half-maximal effect
# Outline: as §1
# [6] = Panc-1005 Cancer Cell Toxicity qHTS against the NCATS CANVASS Library (AID 1347349); also: nearly all actives have a fitted effect of over 60% in size; also: potency is read from the fitted curve at half-maximal effect
# Outline: as §1
# [7] = SW1088 Cancer Cell Toxicity qHTS against the NCATS CANVASS Library (AID 1347350); also: nearly all actives have a fitted effect of over 75% in size; also: potency is read from the fitted curve at half-maximal effect
# Outline: as §1
# [8] = COV-362 Cancer Cell Toxicity qHTS against the NCATS CANVASS Library (AID 1347352); also: series mostly up to about 38 µM
# Outline: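 Cells at 1000/well were given compound 4 h after plating in an 11-point series. Viability was read by CellTiter-Glo luminescence after 72 h at 37 degrees C.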
# [9] = HEK293 18hr Apoptosis Induction qHTS against the NCATS CANVASS Library (AID 1347357); also: potency is read from the fitted curve at half-maximal effect
# Outline: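 Luminescent caspase-3/7 signal is measured in HEK293 cells exposed for 18 hours to an 11-point concentration series; doxorubicin serves as the plate control.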
# [10] = HEK293 24hr Apoptosis Induction qHTS against the NCATS CANVASS Library (AID 1347359)
# Outline: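 Caspase-3/7 activation measured as luminescence from the DEVD-based Caspase-Glo reagent, 15 min at room temperature, following 24-hour compound treatment of HEK293 cells.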
# [11] = KB-3-1 Cancer Cell Toxicity qHTS against the NCATS CANVASS Library (AID 1347366); also: nearly all actives have a fitted effect of over 75% in size; also: potency is read from the fitted curve at half-maximal effect
# Outline: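 Seed KB-3-1 cells at 500/well in DMEM with 10% FBS, add compounds, incubate 72 hr at 37C and 5% CO2, then add CellTiter-Glo and read luminescence after 10 minutes.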
# [12] = qHTS for ATAD5 Agonist screened against the NCATS CANVASS Library (AID 1347367);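 also: luciferase reporter driven by ATAD5 which rises upon DNA damage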
# Outline: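 Step one plated reporter cells and let them acclimate 5hr. Step two pinned compounds with MMS as positive and 0.46% DMSO as negative control. After 16hr incubation, fluorescence viability then luminescence were read.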
# [13] = MCF7 Cancer Cell Toxicity qHTS against the NCATS CANVASS Library (AID 1347369); also: potency is read from the fitted curve at half-maximal effect
# Outline: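 Cytotoxicity is measured by ATP content: MCF7 cells at 500 per well receive an 11-point compound series and, after 72 hr at 37C, are lysed with CellTiterGlo for luminescence.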
# [14] = J3T Cancer Cell Toxicity qHTS against the NCATS CANVASS Library (AID 1347371); also: potency is read from the fitted curve at half-maximal effect
# Outline: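 J3T dog glioma cells, 500 per well, treated 72 h at 37C with compounds (11-point qHTS); viability from ATP content by CellTiterGlo luminescence; bortezomib titration as control.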
# [15] = molecular target: Nuclear receptor subfamily 1 group I member 3 (Homo sapiens) (UniProt Q14994); assay: qHTS for Constitutive Androstane Receptor (CAR) Agonist screened against the NCATS CANVASS Library (AID 1347373);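 also: every well also contained 1.5 µM PK11195 alongside the test compound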
# Outline: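 HepG2 cells stably carrying hCAR and a CYP2B6-2.2kb luciferase reporter, treated 24hr at 37C with compounds plus 1.5uM PK11195; activation by ONE-Glo luminescence, viability by CellTiter-Fluor.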
# [16] = 10-beta competent E. coli microbial cell viability qHTS against the NCATS CANVASS Library (AID 1347376); also: series mostly up to about 46 µM
# Outline: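 10-beta competent E. coli (0.2 OD) were exposed overnight at 37C to compounds in an 11-point series. Viability was read as ATP-dependent BacTiter-Glo luminescence after 20 min at room temperature.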
# [17] = qHTS for Inflammasome Signaling Inhibitors: IL-1-beta AlphaLISA screen against the NCATS CANVASS Library (AID 1347379);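 also: human THP-1 cells primed with LPS then triggered with ATP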
# Outline: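 THP-1 cells pretreated 1 hr with compound (up to 57.5 uM final), then stimulated with LPS (250 ng/mL final) and ATP (1.25 mM final). Secreted IL-1B measured by AlphaLISA after 16 hr; glyburide as positive control.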
# [18] = Inflammasome Signaling qHTS Counterscreen: IL-1-beta AlphaLISA counterscreen against the NCATS CANVASS Library (AID 1347381);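 also: cell-free check with purified IL-1β in medium and no THP-1 cells; series mostly up to about 57 µM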
# Outline: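 Cell-free interference check: compounds added to medium spiked with 4 pg purified IL-1β. Anti-IL-1β acceptor beads (6 ug/mL) with 0.6 nM biotinylated antibody added for 1 h at RT, then streptavidin donor beads (24 ug/mL) for 30 min in the dark. AlphaLISA read at 680/615 nm.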
# [19] = Vero-766 cells viability qHTS against the NCATS CANVASS Library: Counterscreen for Zika virus inhibition assay (AID 1347394); also: nearly all actives have a fitted effect of over 60% in size; also: potency is read from the fitted curve at half-maximal effect
# Outline: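 This cytotoxicity counterscreen uses African green monkey Vero 766 cells in the absence of Zika virus. Compounds are incubated with cells for 72 h, and ATP-based luminescence reports viability.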
# [20] = Viability qHTS for inhibitors of the SERCaMP assay screened against the NCATS CANVASS Library (AID 1347400); also: nearly all actives have a fitted effect of over 70% in size; also: potency is read from the fitted curve at half-maximal effect
# Outline: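 SH-SY5Y-GLuc SERCaMP MJH297-derived cells, 1000/well, plated 4 h, then exposed to compounds in an 11-point qHTS series for 48 h at 37C. Viability read as CellTiter-Glo luminescence.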
# Chain of Nuclear receptor subfamily 1 group I member 3 (Homo sapiens) (Q14994 whole entry, looked up): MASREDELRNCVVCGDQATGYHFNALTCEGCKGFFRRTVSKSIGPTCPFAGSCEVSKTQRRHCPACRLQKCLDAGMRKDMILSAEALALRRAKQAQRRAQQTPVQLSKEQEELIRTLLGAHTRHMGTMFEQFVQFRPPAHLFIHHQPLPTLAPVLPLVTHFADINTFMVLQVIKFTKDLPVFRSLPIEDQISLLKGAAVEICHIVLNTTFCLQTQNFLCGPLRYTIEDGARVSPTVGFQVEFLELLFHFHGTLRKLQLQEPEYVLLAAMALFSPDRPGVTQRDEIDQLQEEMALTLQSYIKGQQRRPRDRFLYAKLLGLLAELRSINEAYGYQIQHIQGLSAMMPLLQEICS
SMILES,Potency [1],Potency [2],Potency [3],Potency [4],Potency [5],Potency [6],Potency [7],Potency [8],Potency [9],Potency [10],Potency [11],Potency [12],Potency [13],Potency [14],outcome [15],outcome [16],Potency [17],outcome [18],Potency [19],Potency [20]
CC[C@@H]1C[C@@]2(CC)OC(=O)[C@@]3(CC)OC(=O)[C@@H]1[C@@H]23,inactive,inactive,inactive,inactive,inactive,inactive,inactive,inactive,inactive,inactive,inactive,inactive,inactive,inactive,inactive,inactive,inactive,inactive,inactive,inactive
CC(O)/C=C/C1(O)C(C)(C)CC(O)CC1(C)O (stereo unspecified),inactive,inactive,inactive,inactive,inactive,inactive,inactive,inactive,inactive,inactive,inactive,inactive,inactive,inactive,inactive,inactive,inactive,inactive,inactive,inactive
COc1ccc([C@@H]2c3cc(OC)c(OC)cc3C(=O)C(C)C2C)cc1OC (stereo partly specified),inactive,inactive,inactive,inactive,inactive,inactive,inactive,inactive,inactive,inactive,inactive,inactive,inactive,inactive,inactive,inactive,inactive,inactive,inactive,
C=C(C)C(=O)O[C@H]1C[C@H](C)[C@@H](OC(C)=O)CC[C@@]2(C)O[C@@H]2[C@H]2OC(=O)C(COC(C)=O)=C12,31.1 µM (active),4.2 µM (active),11.9 µM (active),6.66 µM (active),2.36 µM (active),6.68 µM (active),8.41 µM (active),inactive,9.35 µM (active),,,,23.4 µM (active),6.62 µM (active),inactive,inactive,9.68 µM (active),inactive,,9.57 µM (active)
C1=C2CCCN[C@@H]2[C@@H]2CCN3CCCC[C@@H]3[C@H](C1)C2,inactive,inactive,inactive,inactive,inactive,inactive,inactive,inactive,inactive,inactive,inactive,inactive,inactive,inactive,inactive,inactive,inactive,inactive,inactive,inactive
CN1C(=O)C2C(N=CN2C)N(C)C1=O (stereo unspecified),inactive,inactive,inactive,inactive,inactive,inactive,inactive,inactive,inactive,inactive,inactive,inactive,inactive,inactive,inactive,inactive,inactive,inactive,inactive,inactive
C/C=C/C(=O)[C@@H](C)C1=CC(=O)C2=C(O[C@@]34CC[C@H](O)C(C)(C)[C@@H]3CC[C@H](C)[C@@]4(C)C2)C1=O,49.3 µM (active),8.38 µM (active),3.75 µM (active),21.1 µM (active),6.66 µM (active),4.21 µM (active),7.49 µM (active),,,,20.9 µM (active),inactive,13.1 µM (active),5.26 µM (active),inactive,inactive,3.43 µM (active),inactive,18.6 µM (active),13.5 µM (active)
CNc1ccc(Cl)cc1C(=O)OC[C@]1(C)[C@H]2CC[C@]3(C)[C@@H](C[C@@H](OC)[C@H](C)[C@H]3C3=C(O)C(=O)OC3O)[C@]2(C)CC[C@H]1O (stereo partly specified),6.21 µM (active),inactive,inactive,inactive,inactive,inactive,,inactive,inactive,inactive,inactive,inactive,inactive,inactive,inactive,inactive,inactive,inactive,inactive,inactive
C=C[C@]1(C)CC[C@@H]([C@H](C)C(=O)OCC)O1,27.2 µM (active),inactive,inactive,inactive,inactive,inactive,inactive,inactive,inactive,inactive,inactive,inactive,inactive,inactive,inactive,inactive,inactive,inactive,inactive,inactive
C/C=C/c1cc(OC)c2c(c1)[C@@H](C)[C@H](c1ccc(O)c(OC)c1)O2,55.3 µM (active),inactive,inactive,inactive,inactive,inactive,inactive,inactive,inactive,inactive,inactive,inactive,inactive,inactive,inactive,inactive,inactive,inactive,inactive,inactive
CO[C@@H]1[C@H](O)[C@@H](C)O[C@@H](OC[C@@H]2C(C)OC(=O)/C=C/[C@H](C)C(O[C@@H]3O[C@H](C)CC4(OC(=O)O[C@@H]4C)C3O)[C@@H](C)CC(C)C(=O)CC[C@H]3OC23)[C@@H]1OC (stereo partly specified),49.3 µM (active),inactive,inactive,inactive,inactive,inactive,inactive,inactive,inactive,inactive,inactive,inactive,inactive,inactive,inactive,inactive,inactive,inactive,inactive,inactive
